Data reported in PubChem BioAssay (NCATS).
Several values for one entry are separate records, joined by “and”; a condition that tells them apart may be missing. Equal values may be shown once. Unmarked numbers belong to inactive results. Records with an inconclusive call do not appear. A structure can be active in one record and inactive in another. Activity calls are given as the source filed them. Unless noted, the call rests on the fitted dose curve; in most records, active means well fitted curve in the direction sought with a large enough effect; inconclusive means small, poorly fitted or top-dose-only effect, or another doubt; inactive means no such curve, though single readings can be large; an effect the other way counts as inactive or inconclusive.

What was measured:
[1] = target: Tumor necrosis factor (Homo sapiens) (UniProt P01375); test: qHTS assay to identify small molecules that stimulate Tumor Necrosis Factor-alpha (TNF-alpha) secretion (AID 651757; active means well fitted curve in the direction sought with a large enough effect in the signal ratio; the % refers to the signal ratio; further: 0% is about no effect)
Tumor necrosis factor (Homo sapiens), sequence (P01375 whole entry, looked up): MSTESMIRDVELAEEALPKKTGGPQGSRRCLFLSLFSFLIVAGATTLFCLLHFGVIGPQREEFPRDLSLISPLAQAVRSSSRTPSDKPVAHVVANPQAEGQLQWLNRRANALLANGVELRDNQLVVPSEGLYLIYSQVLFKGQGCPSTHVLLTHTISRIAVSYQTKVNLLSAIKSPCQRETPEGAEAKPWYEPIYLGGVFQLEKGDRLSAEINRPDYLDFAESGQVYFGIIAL
Procedure, shortened: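 Human monocytic THP-1 cells are plated, treated with compound and held at 37 C for 17 hrs. Labeled anti-TNF-alpha antibody mixture is then added; after 3 hr at room temperature, TR-FRET signal reports secreted TNF-alpha.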

[2] = qHTS assay for environmental chemicals that activate the Aryl hydrocarbon Receptor (AhR) signaling pathway (AID 651777); conditions: 1A2-DRE human hepatoma cells, luciferase, 24 h; active compounds read high; further: % of control where 0% means no effect; nearly all actives have a fitted effect of over 15% in size
Procedure, shortened: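 Luminescence read-out: One-Glo added for 30 min at RT after 24 hr compound treatment (37 C, 5% CO2) of human hepatoma cells expressing a DRE/CYP1A2 promoter–luciferase reporter; increased signal indicates AhR activation.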

[3] = target: Peroxisome proliferator-activated receptor alpha (Homo sapiens) (UniProt Q07869); test: qHTS assay for small molecule agonists of the peroxisome proliferator-activated receptor alpha (PPARalpha) signaling pathway (AID 651778); conditions: PathHunter PPARalpha complementation, chemiluminescence, 6 h; max response: active compounds read high; further: potency means the concentration at half of the fitted maximal effect; on max response: % of control where 0% means no effect
Peroxisome proliferator-activated receptor alpha (Homo sapiens), sequence (Q07869 whole entry, looked up): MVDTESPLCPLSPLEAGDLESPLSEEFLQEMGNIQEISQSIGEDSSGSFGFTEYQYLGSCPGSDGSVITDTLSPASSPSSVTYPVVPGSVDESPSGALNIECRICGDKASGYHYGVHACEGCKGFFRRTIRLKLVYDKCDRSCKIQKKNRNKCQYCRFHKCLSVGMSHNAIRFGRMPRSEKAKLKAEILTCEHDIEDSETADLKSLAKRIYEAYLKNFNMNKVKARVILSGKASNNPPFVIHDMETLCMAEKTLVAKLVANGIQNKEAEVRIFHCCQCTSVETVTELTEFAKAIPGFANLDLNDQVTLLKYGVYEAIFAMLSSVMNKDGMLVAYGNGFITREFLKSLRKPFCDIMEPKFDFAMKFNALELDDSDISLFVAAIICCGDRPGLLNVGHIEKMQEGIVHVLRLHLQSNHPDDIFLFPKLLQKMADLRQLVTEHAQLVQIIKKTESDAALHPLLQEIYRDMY
Procedure, shortened: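 Cells plated at 2,000/well and held overnight at 37 C, 5% CO2, then compound added by pin tool for 6 hr; after PathHunter detection reagent and 60 min at room temperature, chemiluminescence from enzyme complementation was read.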

[4] = target: Nuclear receptor ROR-gamma (Homo sapiens) (UniProt P51449); test: qHTS assay for small molecule antagonists of the retinoid-related orphan receptor gamma (ROR-gamma) signaling pathway (AID 651802); further: nearly all actives have a fitted effect of over 60% in size; further: potency means the concentration at half of the fitted maximal effect
Nuclear receptor ROR-gamma (Homo sapiens), sequence (P51449 whole entry, looked up): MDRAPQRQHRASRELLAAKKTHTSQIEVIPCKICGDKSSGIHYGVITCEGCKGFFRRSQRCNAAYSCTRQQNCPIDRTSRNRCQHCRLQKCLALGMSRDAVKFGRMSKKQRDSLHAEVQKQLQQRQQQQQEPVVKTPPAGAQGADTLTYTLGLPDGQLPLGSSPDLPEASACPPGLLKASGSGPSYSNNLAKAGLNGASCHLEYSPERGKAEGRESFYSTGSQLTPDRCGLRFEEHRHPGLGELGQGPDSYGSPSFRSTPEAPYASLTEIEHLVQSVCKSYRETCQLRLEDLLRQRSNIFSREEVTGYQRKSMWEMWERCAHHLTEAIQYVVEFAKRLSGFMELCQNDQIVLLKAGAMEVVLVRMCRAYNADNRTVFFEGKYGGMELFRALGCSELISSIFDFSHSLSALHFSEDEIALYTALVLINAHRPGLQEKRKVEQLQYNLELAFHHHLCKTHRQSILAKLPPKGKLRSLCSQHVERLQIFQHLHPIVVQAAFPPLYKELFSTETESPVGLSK
Procedure, shortened: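 Steps: cells dispensed; compound or DMSO transferred by pin tool; doxycycline added to induce the ROR response element-driven luciferase; plates held 16hr at 37C; ONE-Glo added and luminescence measured.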

[5] = qHTS assay for small molecule agonists of the antioxidant response element (ARE) signaling pathway measured by Nrf2-dependant transcriptional activity (AID 720636; active means well fitted curve in the direction sought with a large enough effect in the repeat runs; an effect the other way counts as inactive or inconclusive;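 further: HepG2 cells with an ARE-driven luciferase reporter; % of control where 0% means no effect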)
Procedure, shortened: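 HepG2 ARE-luc reporter line, 1% dialyzed FBS; 6 hr attachment at 37 C, compound pinned in, 16 hr at 37 C/5% CO2; ONE-Glo, 30 min RT, luminescence read.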

[6] = qHTS assay for small molecule antagonists of the retinoid-related orphan receptor gamma (ROR-gamma) signaling pathway - cell viability counter screen (AID 720652; active means well fitted curve in the direction sought with a large enough effect in the repeat runs; an effect the other way counts as inactive or inconclusive;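 further: compound exposure lasted 16 hr before ATP read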; further: potency means the concentration at half of the fitted maximal effect)
Procedure, shortened: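 Steps: seed CHO cells bearing TET-inducible ROR and ROR response element-luciferase; rest 5 hr at 37 C; add compound, then doxycycline; incubate 16 hr; add CellTiter-Glo and read luminescence as ATP-based viability.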

[7] = qHTS assay for small molecule agonists of the antioxidant response element (ARE) signaling pathway measured by Nrf2-dependant transcriptional activity - cell viability counter screen (AID 720653; active means well fitted curve in the direction sought with a large enough effect in the repeat runs; an effect the other way counts as inactive or inconclusive; further: potency means the concentration at half of the fitted maximal effect; on max response: on the % scale 0 is the no-effect control and ±100 the full control effect); conditions: ARE-bla HepG2 viability, CellTiter-Glo ATP luminescence, 16 h; max response: active compounds read low
Procedure, shortened: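 ARE-bla HepG2 cells (2,000/well) rested 5 hrs at 37C/5% CO2, then exposed to compounds in DMSO for 16 hrs. Viability was read in the same wells as intracellular ATP by luminescence, 30 min at room temperature after reagent addition.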

[8] = qHTS Assay for Identifying Gametocytocidal Compounds (AID 743244); further: potency means the concentration at half of the fitted maximal effect;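 on max response: on the % scale 0 is the no-effect control and ±100 the full control effect; actives lower the fluorescent signal which means gametocytes are killed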; conditions: P. falciparum 3D7 stage III-V gametocytes, alamarBlue, 72 h; max response: active compounds read low
Procedure, shortened: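 P. falciparum 3D7 stage III–V gametocytes (20,000 cells/well) were exposed to compounds for 72 h at 37 °C, 5% CO2. AlamarBlue was then added for 24 h; decreased resorufin fluorescence (Ex 525/Em 598 nm) indicated loss of viability.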

[9] = qHTS assay for cell viability of HEK293 cells (AID 743288); conditions: ATP luminescence (CellTiter-Glo), 18 h; max response: active compounds read low; further: nearly all actives have a fitted effect of over 50% in size; further: potency means the concentration at half of the fitted maximal effect; on max response: on the % scale 0 is the no-effect control and ±100 the full control effect
Procedure, shortened: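 Readout is luciferase-coupled ATP content (CellTiter-Glo luminescence, 30 min room temperature) as a measure of metabolically competent cells. Parental HEK293 cells were plated 5 h or more before compound addition, then treated 18 h at 37 C.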

[10] = qHTS assay for small molecule disruptors of the mitochondrial membrane potential - 5 hr assay (AID 651755; calls by dose curve; further: nearly all actives have a fitted effect of over 40% in size; further: potency means the concentration at half of the fitted maximal effect)
Procedure, shortened: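 Seed HepG2 overnight, add compound, incubate 5 hr at 37C and 5% CO2, stain 30 min with Mito-MPS, then measure monomer (490/535 nm) and aggregate (540/590 nm) fluorescence.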

[11] = target: Tyrosine-protein kinase Yes (Homo sapiens) (UniProt P07947); test: qHTS for small molecule inhibitors of Yes1 kinase: Primary Screen (AID 686947);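 further: plate controls were DMSO with enzyme for no effect and no-enzyme DMSO wells for full effect; nearly all actives have a fitted effect of over 60% in size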
Tyrosine-protein kinase Yes (Homo sapiens), sequence (P07947 whole entry, looked up): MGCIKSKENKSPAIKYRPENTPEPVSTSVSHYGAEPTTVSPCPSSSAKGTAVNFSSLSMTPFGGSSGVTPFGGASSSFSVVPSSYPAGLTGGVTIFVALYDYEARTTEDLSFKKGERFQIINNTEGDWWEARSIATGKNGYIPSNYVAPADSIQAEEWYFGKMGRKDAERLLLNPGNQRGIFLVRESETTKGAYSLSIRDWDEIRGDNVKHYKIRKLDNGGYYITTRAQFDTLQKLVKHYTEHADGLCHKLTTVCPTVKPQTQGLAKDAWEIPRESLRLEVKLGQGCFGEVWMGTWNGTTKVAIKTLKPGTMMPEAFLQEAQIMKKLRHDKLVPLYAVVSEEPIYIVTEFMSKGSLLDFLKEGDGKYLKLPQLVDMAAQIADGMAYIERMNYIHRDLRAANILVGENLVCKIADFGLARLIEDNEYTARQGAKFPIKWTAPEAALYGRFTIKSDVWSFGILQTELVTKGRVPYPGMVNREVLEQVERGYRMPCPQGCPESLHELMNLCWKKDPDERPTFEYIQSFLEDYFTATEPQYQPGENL
Procedure, shortened: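 ADP-Glo luminescence reports ADP formed by 4 nM Yes1 phosphorylating poly(E4Y) (0.3 mg/mL) with 0.1 mM ATP for 60 min at room temperature, following 20 min compound preincubation; normalised between DMSO wells with and without enzyme.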

[12] = qHTS for small molecule inhibitors of Yes1 kinase: Counter Assay (AID 686950);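 further: no kinase present so only ADP-Glo detection of a fixed ADP amount is tested; luminescence from ADP-Glo reporting ADP in a fixed ATP and ADP mixture; series mostly up to about 77 µM; 0% = DMSO wells with ATP plus ADP and -100% = ATP-only wells without ADP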
Procedure, shortened: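 Measuring interference with ADP-Glo, the assay ran 60 min at room temperature on an ATP/ADP mix lacking enzyme. Values were normalized to ATP-plus-ADP (maximum) and ATP-only (minimum) DMSO controls.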

[13] = target: Arylsulfatase A (Homo sapiens) (UniProt P15289); test: qHTS screen for enhancers of Arylsulfatase A (ASA1): LOPAC Validation Assay (AID 720538); conditions: outcome: dose series up to 57.5 µM
Arylsulfatase A (Homo sapiens), sequence (P15289 whole entry, looked up): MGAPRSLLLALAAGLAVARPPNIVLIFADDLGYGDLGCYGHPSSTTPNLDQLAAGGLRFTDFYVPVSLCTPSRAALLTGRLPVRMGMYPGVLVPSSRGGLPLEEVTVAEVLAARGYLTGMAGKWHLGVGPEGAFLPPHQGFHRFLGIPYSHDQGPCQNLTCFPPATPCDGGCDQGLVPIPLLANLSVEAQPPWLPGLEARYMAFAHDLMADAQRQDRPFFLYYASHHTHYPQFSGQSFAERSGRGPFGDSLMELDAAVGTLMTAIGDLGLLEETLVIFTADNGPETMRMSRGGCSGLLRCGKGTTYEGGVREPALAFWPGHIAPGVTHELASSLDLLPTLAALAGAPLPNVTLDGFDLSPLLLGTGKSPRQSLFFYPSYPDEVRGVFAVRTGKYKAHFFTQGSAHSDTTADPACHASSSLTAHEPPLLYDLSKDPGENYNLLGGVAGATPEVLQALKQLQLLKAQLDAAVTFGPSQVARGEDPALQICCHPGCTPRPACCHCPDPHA
Procedure, shortened: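 Enhancer assay in patient-derived MLD fibroblasts carrying ASA-I179S: 48 h compound exposure at 37 C, then 14 h room-temperature pNCS turnover (0.5 mM final) in lysis buffer. Read by fluorescence at 525/598 nm after NaOH stop.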

[14] = qHTS for compounds that reverse cellular toxicity of Amyloid beta (A-beta) peptide in yeast: LOPAC Validation Assay (AID 720559);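 further: plate controls were DMSO for no effect and equimolar ferric chloride plus clioquinol rescue for full effect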
Procedure, shortened: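 Rescue of A-beta toxicity was scored as yeast growth by 600 nm absorbance after 48 hr at 30 C with compound. Normalization used DMSO (negative) and equimolar ferric chloride plus clioquinol (positive).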

[15] = qHTS for Activators of Parkin Expression: LOPAC Validation Assay (NLuc Reporter) (AID 720572;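 further: 0% = DMSO and 100% = positive control compound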)
Procedure, shortened: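 Cells harboring the Parkin-promoter coincidence reporter were treated for 24 h at seven concentrations. NLuc output was measured sequentially after the FLuc channel and scaled between DMSO and positive control values.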

[16] = target: T1, Hexokinase-4 (Homo sapiens) + Glucokinase regulatory protein (Homo sapiens) (UniProt P35557+Q14397); test: qHTS assay for inhibitors of recombinant human GCK-GKRP interaction: ADP-Glo assay (AID 743206);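 further: plate controls were DMSO plus enzyme for no effect and no enzyme for full effect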
T1 sequence (P35557 whole entry, looked up): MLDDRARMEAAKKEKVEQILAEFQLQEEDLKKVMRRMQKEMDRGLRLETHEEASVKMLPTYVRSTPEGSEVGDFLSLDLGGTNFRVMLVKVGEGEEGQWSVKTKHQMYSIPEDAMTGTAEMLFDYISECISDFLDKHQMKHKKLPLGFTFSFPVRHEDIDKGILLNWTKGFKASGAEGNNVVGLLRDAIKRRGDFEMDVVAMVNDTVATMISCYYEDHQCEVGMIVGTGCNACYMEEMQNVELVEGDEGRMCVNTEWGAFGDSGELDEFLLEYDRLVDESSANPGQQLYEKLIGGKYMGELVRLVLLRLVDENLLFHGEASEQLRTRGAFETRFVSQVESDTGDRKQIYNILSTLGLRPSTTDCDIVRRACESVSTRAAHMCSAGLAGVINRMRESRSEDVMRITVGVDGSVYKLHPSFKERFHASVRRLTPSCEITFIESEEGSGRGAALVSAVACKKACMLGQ
T1 sequence (Q14397 whole entry, looked up): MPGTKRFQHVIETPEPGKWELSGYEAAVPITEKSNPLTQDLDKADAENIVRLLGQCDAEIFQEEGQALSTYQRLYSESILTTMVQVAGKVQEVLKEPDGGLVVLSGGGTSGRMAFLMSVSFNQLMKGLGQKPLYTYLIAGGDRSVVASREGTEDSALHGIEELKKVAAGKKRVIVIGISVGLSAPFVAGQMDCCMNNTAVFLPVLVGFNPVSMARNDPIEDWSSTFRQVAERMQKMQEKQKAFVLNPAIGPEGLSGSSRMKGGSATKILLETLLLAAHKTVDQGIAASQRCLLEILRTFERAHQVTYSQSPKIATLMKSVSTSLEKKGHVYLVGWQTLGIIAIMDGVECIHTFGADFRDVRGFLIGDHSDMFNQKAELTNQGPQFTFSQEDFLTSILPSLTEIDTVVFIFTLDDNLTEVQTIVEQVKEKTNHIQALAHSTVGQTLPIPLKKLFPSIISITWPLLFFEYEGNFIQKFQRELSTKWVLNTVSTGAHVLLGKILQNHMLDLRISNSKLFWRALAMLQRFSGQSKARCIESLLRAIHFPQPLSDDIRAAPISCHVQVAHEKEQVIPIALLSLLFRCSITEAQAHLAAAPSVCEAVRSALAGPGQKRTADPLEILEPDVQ
Procedure, shortened: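 Pin-transferred compounds meet a 15 nM GST-GCK/15 nM FLAG-GKRP/2 uM S6P mix (dispense concentrations). ATP is then added to 0.4 mM final with 5 mM glucose, and the reaction runs 60 min at room temperature. ADP is quantified luminescently.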

[17] = target: T1, Hexokinase-4 (Homo sapiens) + Glucokinase regulatory protein (Homo sapiens); test: qHTS assay for inhibitors of recombinant human GCK-GKRP interaction: HTRF assay (AID 743207);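 further: 0% = DMSO with GCK present and -100% = DMSO wells lacking GCK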
Procedure, shortened: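 After 60 min equilibration at room temperature with anti-FLAG XL665 and anti-GST antibodies, FRET ratio (665/615 nm, excitation 320 nm) was read. Proteins: GST-GCK and FLAG-GKRP, each 5 nM, plus 2 uM S6P, pH 7.1 buffer; GCK-free wells define minimum signal.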

With NC(N)=NC(N)=NCCc1ccccc1 the outcome [1] was “inactive”, the activation [2] was 1.08% and -0.702% and the Potency [3] was 35.5 µM (active). For the same compound, the max response [3] was -1.6%, the Potency [4] was 16.8 µM (active) and the outcome [5] was “inactive”. For the same compound, the Potency [6] was “inactive”, the max response [7] was -24.7% and -24.4% and the max response [8] was 18.8% and 0.965%. The max response [9] was -5.89% and -15.7%.

For CC(=O)CC(c1ccccc1)c1c(O)c2ccccc2oc1=O (stereo unspecified), the max response [3] was -0.925%, the outcome [5] was “inactive” and the max response [7] was 12%. For the same compound, the max response [9] was 0.884%.

With CN(C)c1ccc(C(=C2C=CC(=[N+](C)C)C=C2)c2ccc(N(C)C)cc2)cc1 the Potency [10] was 1.19 µM (active), the activation [2] was -11.2% and -3.03% and the max response [3] was -11.8% and -11.3%. For the same compound, the Potency [4] was 2.37 µM (active), the outcome [5] was “inactive” and the Potency [6] was 10.6 µM (active). The Potency [7] was 25.1 µM (active) and 12.6 µM (active), the Potency [8] was 7.08 µM (active) and the Potency [9] was 14.1 µM (active) and 11.2 µM (active).

For CC[C@H](C)C(=O)O[C@H]1C[C@@H](C)C=C2C=C[C@H](C)[C@H](CC[C@@H]3C[C@@H](O)CC(=O)O3)[C@H]21, the Potency [10] was “inactive”, the outcome [1] was “inactive” and the activation [2] was -1.02%. For the same compound, the max response [3] was 1.65%, the Potency [4] was 4.73 µM (active) and the outcome [5] was “inactive”. The max response [7] was -3.79%, the max response [8] was 4.74% and the max response [9] was -9.34%.

For Cc1c(-c2ccc(O)cc2)n(Cc2ccc(OCCN3CCCCCC3)cc2)c2ccc(O)cc12, the outcome [11] was “inactive” and the outcome [12] was “inactive”.

In the case of COc1cc2nc(N3CCCN(C)CC3)nc(NC3CCN(Cc4ccccc4)CC3)c2cc1OC, the outcome [11] was “inactive”, the outcome [12] was “inactive” and the outcome [13] was “inactive”. For the same compound, the outcome [14] was “inactive”, the outcome [15] was “inactive” and the outcome [16] was “inactive”. The outcome [17] was “inactive” and the Potency [8] was 1.18 µM (active).

For CCc1cc(C(N)=S)ccn1, the Potency [10] was “inactive”, the outcome [1] was “inactive” and the max response [3] was -3.66% and -3.46%. For the same compound, the Potency [4] was “inactive”, the outcome [5] was “inactive” and the Potency [6] was “inactive”. For the same compound, the max response [7] was -5.32% and -4.73%, the max response [8] was -11% and the max response [9] was 6.59% and -10.6%.

For O=C(N[C@H](CO)[C@H](O)c1ccc([N+](=O)[O-])cc1)C(Cl)Cl, the Potency [10] was “inactive”, the outcome [1] was “inactive” and the activation [2] was 2.18% and 1.42%. For the same compound, the max response [3] was 0.618% and -1.35%, the Potency [4] was “inactive” and the outcome [5] was “inactive”. The Potency [6] was “inactive”, the max response [7] was 3.1% and 1.36% and the max response [8] was -4.26% and -6.91%. The max response [9] was -6.51% and -1.46%.

With CC(=O)Oc1ccccc1C(=O)Nc1ncc([N+](=O)[O-])s1 the max response [3] was -4.4%, the outcome [5] was “inactive” and the Potency [9] was 28.2 µM (active).

With S=P(N1CC1)(N1CC1)N1CC1 the activation [2] was 0.0951%, the max response [3] was -1.18% and the outcome [5] was “inactive”. The max response [7] was -3.97%, the max response [8] was 9.1% and 8.65% and the max response [9] was -14.8%.

For COc1cc2c(Nc3ccc(Br)cc3F)ncnc2cc1OCC1CCN(C)CC1, the outcome [12] was “inactive” and the Potency [8] was 9.35 µM (active) and 5.62 µM (active).

For N[C@@H](Cc1ccc(O)c(O)c1)C(=O)O, the activation [2] was 2.04%, the max response [3] was -1.63% and the outcome [13] was “inactive”. The outcome [14] was “inactive”, the outcome [15] was “inactive” and the max response [7] was 13.2%. The outcome [16] was “inactive”, the outcome [17] was “inactive” and the max response [8] was 20.2%. It also gave a max response [9] of 4.23%.

With Cc1nnc(NS(=O)(=O)c2ccc(N)cc2)s1 the outcome [1] was “inactive”, the activation [2] was -0.461% and the max response [3] was 6.59%. The Potency [4] was “inactive”, the outcome [5] was “inactive” and the Potency [6] was “inactive”. For the same compound, the max response [7] was 4.88%, the max response [8] was -4.6% and the max response [9] was 0.46%.

For Cc1nnc(C(=O)NC(C)(C)c2nc(C(=O)NCc3ccc(F)cc3)c(O)c(=O)n2C)o1, the outcome [11] was “inactive”, the outcome [12] was “inactive” and the max response [8] was 3.93%.

For N=C(N)c1ccc(OCCCCCOc2ccc(C(=N)N)cc2)cc1, the outcome [1] was “inactive”, the max response [3] was -3.05% and -5.88% and the outcome [5] was “inactive”. For the same compound, the Potency [6] was “inactive”, the max response [7] was -9.35% and -16.5% and the Potency [8] was 6.31 µM (active). For the same compound, the max response [9] was -23.8% and -12.7%.

With OC(Cn1cncn1)(Cn1cncn1)c1ccc(F)cc1F the activation [2] was -1.75%, the max response [3] was -1.95% and the outcome [5] was “inactive”. The max response [7] was 0.0873%, the max response [8] was -0.14% and the max response [9] was -6.93%.

In the case of O=C(O)c1cc(=O)[nH]c(=O)[nH]1, the outcome [1] was “inactive”, the activation [2] was 0.283% and the max response [3] was -0.877%. The Potency [4] was “inactive”, the outcome [5] was “inactive” and the Potency [6] was “inactive”. For the same compound, the max response [7] was 16.2%, the max response [8] was -0.993% and the max response [9] was -10.9%.
